Data as given in PubChem BioAssay AID1159580 (chemical genetic matrix, 2015).
“And” between values parts separate entries of the source, which are not always exact repeats. Equal entries are not always repeated. About 2,000 (36%) of roughly 5,500 compounds were called active. About 18% were inconclusive and are not listed. Cut-off read from the data, not from the text of the source: active = normalized growth mostly below about 0.91 (no sharp cut-off); inconclusive = no clear call, values can overlap the other calls; inactive = mostly above about 0.92. The list shows a part of the results.

Experiment: chemical genetic growth profiling, strain panel (AID 1159580);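 note: tested at 20 µM; growth read once vehicle control cultures reached saturation at 30 °C; 1 = growth at the plate median or of vehicle wells; lower values mean less growth of the strain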
Settings: S. cerevisiae deletion strains, growth OD
[1] = locus YAL013W, strain DEP1, active compounds read low
[2] = locus YDR150W, strain NUM1, active compounds read low
[3] = locus YJR075W, strain HOC1, active compounds read low
[4] = locus YNL153C, strain GIM3, active compounds read low

Measured: normalized growth

CN1CC(CNC(=O)OCc2ccccc2)CC2c3cccc4c3c(cn4C)CC21 (stereo unspecified)
inactive: [1] 1.01 | locus YBR021W, strain FUR4, active compounds read low 1.02 | locus YBR229C, strain ROT2, active compounds read low 1 | locus YCL029C, strain bik1, active compounds read low 0.977 | locus YDL035C, strain GPR1, active compounds read low 1.04 | locus YDL074C, strain BRE1, active compounds read low 0.999 | locus YDL101C, strain DUN1, active compounds read low 0.978 | locus YDL185W, strain tfp1, active compounds read low 0.97 | locus YDL192W, strain arf1, active compounds read low 0.993 | locus YDR101C, strain arx1, active compounds read low 0.995 | [2] 0.994 | locus YDR162C, strain NBP2, active compounds read low 1.02 | locus YDR318W, strain mcm21, active compounds read low 0.985 | locus YDR388W, active compounds read low 0.987 | locus YDR502C, strain sam2, active compounds read low 0.941 | locus YEL061C, strain CIN8, active compounds read low 0.992 | locus YER110C, active compounds read low 0.972 | locus YER155C, strain BEM2, active compounds read low 0.991 | locus YER167W, strain BCK2, active compounds read low 1 | locus YGL078C, strain dbp3, active compounds read low 0.995 | locus YGL086W, strain mad1, active compounds read low 0.982 | locus YGL248W, strain PDE1, active compounds read low 0.989 | locus YGR078C, strain PAC10, active compounds read low 0.995 | locus YGR135W, strain pre9, active compounds read low 0.984 | locus YGR252W, strain gcn5, active compounds read low 1.04 | locus YHR030C, strain SLT2, active compounds read low 0.998 and 0.982 | locus YHR079C, strain IRE1 (second series), active compounds read low 0.965 | locus YHR079C, strain IRE1, active compounds read low 0.972 | locus YHR094C, strain hxt1, active compounds read low 0.988 | locus YHR129C, strain ARP1, active compounds read low 0.999 | locus YHR200W, strain rpn10, active compounds read low 0.985 | locus YIL066C, strain RNR3, active compounds read low 1.01 | locus YIL073C, strain SPO22, active compounds read low 0.911 | locus YIL125W, strain kgd1, active compounds read low 1 | locus YIR030C, strain dcg1, active compounds read low 0.986 | locus YJL095W, strain BCK1, active compounds read low 0.957 and 0.968 | locus YJL134W, strain LCB3, active compounds read low 0.995 | locus YJL168C, strain set2, active compounds read low 1 | locus YJL187C, strain SWE1 (second series), active compounds read low 0.973 | locus YJR043C, strain POL32, active compounds read low 1.07 | locus YJR066W, strain TOR1, active compounds read low 0.877 | [3] 0.981 | locus YKL009W, strain mrt4, active compounds read low 0.979 | locus YKL068W, active compounds read low 0.983 | locus YKL085W, strain MDH1 (second series), active compounds read low 0.975 | locus YKL085W, strain MDH1, active compounds read low 0.975 | locus YKR001C, strain vps1, active compounds read low 0.996 | locus YLR039C, strain RIC1, active compounds read low 0.988 | locus YLR058C, strain SHM2, active compounds read low 0.988 | locus YLR102C, strain apc9, active compounds read low 0.986 | locus YLR113W, strain HOG1, active compounds read low 1.03 | locus YLR262C, strain YPT6, active compounds read low 0.998 | locus YLR268W, strain sec22, active compounds read low 0.986 | locus YLR330W, strain CHS5, active compounds read low 0.993 | locus YLR342W, strain FKS1 (second series), active compounds read low 1.07 | locus YLR371W, strain rom2, active compounds read low 0.992 | locus YLR418C, strain cdc73, active compounds read low 1.01 | locus YML016C, strain PPZ1, active compounds read low 0.999 | locus YML032C, strain rad52, active compounds read low 0.998 | locus YML124C, strain tub3, active compounds read low 1 | locus YMR078C, strain ctf18, active compounds read low 0.983 | locus YMR223W, strain ubp8, active compounds read low 0.979 | locus YMR263W, strain SAP30, active compounds read low 0.979 | locus YMR307W, strain GAS1, active compounds read low 1.16 | locus YNL067W, strain RPL9B, active compounds read low 0.96 | [4] 0.981 | locus YNL183C, strain NPR1, active compounds read low 0.879 | locus YNL233W, strain BNI4, active compounds read low 0.986 | locus YNL250W, strain rad50, active compounds read low 0.971 | locus YNL271C, strain bni1, active compounds read low 0.992 | locus YNL298W, strain CLA4, active compounds read low 0.99 | locus YNL307C, strain MCK1, active compounds read low 0.985 | locus YNR052C, strain pop2, active compounds read low 0.975 | locus YOL012C, strain htz1 0.968 | locus YOL147C, strain pex11, active compounds read low 0.989 | locus YOR061W, strain CKA2, active compounds read low 0.994 | locus YOR069W, strain VPS5, active compounds read low 0.997 | locus YOR136W, strain idh2, active compounds read low 0.98 | locus YOR144C, strain elg1, active compounds read low 1.01 | locus YOR184W, strain ser1, active compounds read low 1 | locus YOR231W, strain MKK1, active compounds read low 0.991 | locus YOR316C, strain cot1, active compounds read low 0.979 | locus YPL256C, strain CLN2, active compounds read low 0.986 | locus YPR119W, strain clb2, active compounds read low 0.981 | locus YPR141C, strain kar3, active compounds read low 0.988 | locus YPR163C, strain tif3, active compounds read low 1 | locus YPR167C, strain met16, active compounds read low 0.991 | strain wtn01, active compounds read low 1.01

CN1C[C@H](CNC(=O)OCc2ccccc2)C[C@@H]2c3cccc4c3c(cn4C)C[C@H]21
inactive: [1] 0.987 | locus YAL040C, strain CLN3, active compounds read low 0.985 | locus YCL061C, strain MRC1 (second series), active compounds read low 0.998 | [2] 0.994 | locus YDR363W, strain ESC2, active compounds read low 1.01 | locus YER002W, strain NOP16, active compounds read low 1.04 | [3] 0.969 | [4] 0.904 | locus YNL175C, strain NOP13, active compounds read low 1.01 | locus YNL197C, strain WHI3, active compounds read low 0.994 | locus YNL224C, strain SQS1, active compounds read low 1.04 | locus YOR083W, strain WHI5 (second series), active compounds read low 0.969 | locus YPL055C, strain LGE1, active compounds read low 1.02
